The record followed here is PubChem BioAssay (EPA / NIEHS).

Results filed as inconclusive are left out. Active and inactive are the calls of the source. Rule for the calls: active = hit-call score of the fitted dose curve at least 0.9, where 1 is the maximum; inconclusive = response in the unintended direction; inactive = score below 0.9.

human Matrix Metalloproteinase-3 (MMP3), MMP3 (gene 4314), sequence (P08254 whole entry, looked up): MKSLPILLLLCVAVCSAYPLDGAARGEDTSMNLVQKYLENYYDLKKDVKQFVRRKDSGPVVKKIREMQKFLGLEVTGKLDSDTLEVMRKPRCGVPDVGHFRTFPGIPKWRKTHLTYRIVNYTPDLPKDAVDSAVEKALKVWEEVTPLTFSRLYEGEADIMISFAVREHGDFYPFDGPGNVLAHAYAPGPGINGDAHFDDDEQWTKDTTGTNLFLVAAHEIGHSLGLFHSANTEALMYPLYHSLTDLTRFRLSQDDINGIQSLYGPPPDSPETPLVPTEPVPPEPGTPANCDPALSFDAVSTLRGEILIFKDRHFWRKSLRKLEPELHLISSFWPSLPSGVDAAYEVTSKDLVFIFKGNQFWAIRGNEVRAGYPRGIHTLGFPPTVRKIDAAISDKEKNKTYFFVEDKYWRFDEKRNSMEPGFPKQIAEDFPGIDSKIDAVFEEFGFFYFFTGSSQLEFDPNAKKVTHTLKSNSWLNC
Mitogen-activated protein kinase 3 (Homo sapiens), sequence (P27361 whole entry, looked up): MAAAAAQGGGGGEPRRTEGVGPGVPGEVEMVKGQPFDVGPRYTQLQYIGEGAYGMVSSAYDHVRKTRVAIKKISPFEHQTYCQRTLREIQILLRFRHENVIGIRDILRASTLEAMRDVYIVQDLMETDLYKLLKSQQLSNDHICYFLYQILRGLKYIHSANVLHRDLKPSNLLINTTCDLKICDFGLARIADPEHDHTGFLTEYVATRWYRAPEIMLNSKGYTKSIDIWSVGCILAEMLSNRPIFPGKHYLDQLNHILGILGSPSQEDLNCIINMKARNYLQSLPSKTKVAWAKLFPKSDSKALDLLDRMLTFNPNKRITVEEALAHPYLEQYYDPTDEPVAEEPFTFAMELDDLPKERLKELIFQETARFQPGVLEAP

The target in one assay is Mitogen-activated protein kinase 3 (Homo sapiens) (UniProt P27361). The assay is described as follows: NVS_ENZ_hMAPK3: NovaScreen (NVS) Enzymatic Assay for human Mitogen-Activated Protein Kinase 3 (MAPK 3) (AID 2283177). In outline:
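Cell-free enzymatic assay with recombinant protein and specific substrate; fluorescence and electrophoretic mobility shift read-out 1 h after dosing. Primary screen duplicate at 25 uM; actives then run in concentration-response up to 50 uM, loss of signal versus DMSO.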
Take `CCCCCCCCCCCCc1ccccc1S(=O)(=O)O`: the AC50 is 18 µM (active).
For `O=C(O)c1ccccc1C(c1ccc(O)cc1)c1ccc(O)cc1`, the outcome was inactive.
Turning to `N#C[C@@H]1CC(F)(F)CN1C(=O)CNC1CC2CCC(C1)N2c1ncccn1` (some centres not stated), the outcome was inactive.
On the same count and under the same terms, the same measure for `O=C(O)Cc1cc(I)c(Oc2cc(I)c(O)c(I)c2)c(I)c1`: “inactive”.

Another assay deals with human Matrix Metalloproteinase-3 (MMP3), MMP3 (gene 4314) (UniProt P08254). The assay is described as follows: NVS_ENZ_hMMP3: NovaScreen (NVS) Enzymatic Assay for human Matrix Metalloproteinase-3 (MMP3) (AID 2283185). In outline:
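Cell-free recombinant human MMP3 activity, fluorescence intensity read 1 h after dosing. Primary screen duplicate at 25 uM, actives retested in concentration series; loss of signal vs DMSO baseline.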
Take `CCCCCCCCCCCCc1ccccc1S(=O)(=O)O`: the AC50 is 18.2 µM (active).
Consider `Cc1oc(-c2ccccc2)nc1CCOc1ccc(C[C@H](Nc2ccccc2C(=O)c2ccccc2)C(=O)O)cc1`, for which the result was inactive.
Consider `CCCOc1sc(C(=O)N2CCC(c3cc(CN)ccc3F)CC2)c(C)c1Br`, for which the result was inactive.
